Results taken from paper PMC7862700, “An all-to-all approach to the identification of sequence-specific readers for epigenetic DNA modifications on cytosine”.

What was measured:
Experiment in all cases: DAPPL (digital affinity profiling via proximity ligation, sequencing); 10 mM Tris-HCl pH 7.5, 50 mM NaCl, 1 mM DTT, 4% glycerol, room temperature, 30 min; GST-TFs on glutathione beads, 16-mer random dsDNA library, 0.1% formaldehyde crosslink after washing; high values mean tight binding
FEV = biological target: T1, FEV (Homo sapiens, UniProt Q99581 1-238); conditions: protein: recombinant; tags: N-terminal GST; dsDNA, one strand shown
T1 sequence: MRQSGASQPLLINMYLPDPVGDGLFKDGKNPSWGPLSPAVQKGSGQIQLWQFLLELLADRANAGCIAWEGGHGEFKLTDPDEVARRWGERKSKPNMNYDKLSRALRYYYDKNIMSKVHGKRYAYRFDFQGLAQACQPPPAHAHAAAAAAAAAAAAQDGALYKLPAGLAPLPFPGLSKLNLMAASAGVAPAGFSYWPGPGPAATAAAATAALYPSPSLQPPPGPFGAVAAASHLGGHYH
Procedure, shortened: (§1)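 In yeast, human transcription factors were expressed with a GST fusion, then pulled down on glutathione beads and given DNA barcodes. Pooled with a tag-only sample, they were exposed to 200 nmole of a 16-mer random double-stranded DNA library (Tris/NaCl/DTT/glycerol buffer, room temperature, 30 min), washed, crosslinked with 0.1% formaldehyde, proximity-ligated using BsaI/T4 ligase for 1 h at 37 °C, PCR-amplified and read on an Illumina NextSeq500. Each hexamer's frequency of reads for a factor, divided by the matching frequency for the tag-only sample, gives the binding signal.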

ETV5 = ETV5 (Homo sapiens, UniProt P41161 1-510); conditions: protein: recombinant; tags: N-terminal GST; dsDNA, one strand shown
ETV5, sequence (P41161 whole entry): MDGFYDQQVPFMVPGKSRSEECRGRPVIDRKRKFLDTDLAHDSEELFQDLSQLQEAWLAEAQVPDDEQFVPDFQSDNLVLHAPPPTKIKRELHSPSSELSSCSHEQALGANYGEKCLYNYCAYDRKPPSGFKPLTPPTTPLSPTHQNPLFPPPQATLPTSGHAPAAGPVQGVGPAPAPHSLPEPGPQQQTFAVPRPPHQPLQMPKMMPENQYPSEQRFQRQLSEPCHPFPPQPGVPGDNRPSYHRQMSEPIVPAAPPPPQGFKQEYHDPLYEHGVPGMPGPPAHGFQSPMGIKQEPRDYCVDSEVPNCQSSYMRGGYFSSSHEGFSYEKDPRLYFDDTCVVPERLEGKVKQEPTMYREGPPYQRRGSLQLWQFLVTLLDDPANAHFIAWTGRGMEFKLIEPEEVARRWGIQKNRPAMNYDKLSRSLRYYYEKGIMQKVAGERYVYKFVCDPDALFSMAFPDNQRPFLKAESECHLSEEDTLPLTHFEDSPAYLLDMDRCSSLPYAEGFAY
Procedure, shortened: as §1

HSF1 = HSF1 (Homo sapiens, UniProt Q00613 1-529); conditions: protein: recombinant; tags: N-terminal GST; chain copies: 3; dsDNA, one strand shown
HSF1, sequence (Q00613 whole entry): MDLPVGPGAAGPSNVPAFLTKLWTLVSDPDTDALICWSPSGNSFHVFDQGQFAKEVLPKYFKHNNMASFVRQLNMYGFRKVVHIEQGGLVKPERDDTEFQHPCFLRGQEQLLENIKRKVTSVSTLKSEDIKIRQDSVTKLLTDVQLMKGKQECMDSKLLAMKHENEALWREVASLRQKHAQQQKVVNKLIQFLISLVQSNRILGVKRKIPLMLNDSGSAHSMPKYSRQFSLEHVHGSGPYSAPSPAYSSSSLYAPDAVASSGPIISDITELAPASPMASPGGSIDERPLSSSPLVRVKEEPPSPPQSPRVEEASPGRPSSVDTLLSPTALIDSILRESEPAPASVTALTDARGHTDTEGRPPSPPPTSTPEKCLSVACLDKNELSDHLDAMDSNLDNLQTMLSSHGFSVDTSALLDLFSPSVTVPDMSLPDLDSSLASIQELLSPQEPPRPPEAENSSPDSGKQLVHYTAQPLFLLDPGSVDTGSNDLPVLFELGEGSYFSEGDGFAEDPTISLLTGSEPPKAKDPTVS
Procedure, shortened: as §1

SPIC = biological target: T2, SPIC (Homo sapiens, UniProt Q8N5J4 1-248); conditions: protein: recombinant; tags: N-terminal GST; dsDNA, one strand shown
T2 sequence: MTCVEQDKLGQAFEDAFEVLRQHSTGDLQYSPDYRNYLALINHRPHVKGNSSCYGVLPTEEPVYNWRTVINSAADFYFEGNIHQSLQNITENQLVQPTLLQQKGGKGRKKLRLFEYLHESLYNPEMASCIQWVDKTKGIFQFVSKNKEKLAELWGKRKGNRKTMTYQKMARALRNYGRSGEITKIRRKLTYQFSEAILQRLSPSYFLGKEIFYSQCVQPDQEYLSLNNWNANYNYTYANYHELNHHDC
Procedure, shortened: as §1

ELF4 = ELF4 (Homo sapiens, UniProt Q99607 1-663); conditions: protein: recombinant; tags: N-terminal GST; dsDNA, one strand shown
ELF4, sequence (Q99607 whole entry): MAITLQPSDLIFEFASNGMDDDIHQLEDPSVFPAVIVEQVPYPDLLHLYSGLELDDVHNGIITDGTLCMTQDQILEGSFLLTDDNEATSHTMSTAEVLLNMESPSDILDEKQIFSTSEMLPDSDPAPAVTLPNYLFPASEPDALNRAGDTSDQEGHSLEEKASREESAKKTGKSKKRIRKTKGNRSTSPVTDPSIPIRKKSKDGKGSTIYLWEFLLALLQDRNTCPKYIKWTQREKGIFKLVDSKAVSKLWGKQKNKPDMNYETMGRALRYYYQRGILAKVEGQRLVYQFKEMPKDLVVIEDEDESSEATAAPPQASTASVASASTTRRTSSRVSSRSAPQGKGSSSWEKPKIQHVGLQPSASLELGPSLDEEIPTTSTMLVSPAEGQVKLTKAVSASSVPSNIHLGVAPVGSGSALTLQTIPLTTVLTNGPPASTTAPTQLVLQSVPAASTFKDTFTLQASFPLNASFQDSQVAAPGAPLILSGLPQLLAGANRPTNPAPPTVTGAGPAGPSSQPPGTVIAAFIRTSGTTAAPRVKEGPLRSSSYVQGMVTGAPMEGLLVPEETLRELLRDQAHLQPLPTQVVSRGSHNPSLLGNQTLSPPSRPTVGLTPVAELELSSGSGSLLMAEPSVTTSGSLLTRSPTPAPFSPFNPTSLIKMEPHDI
Procedure, shortened: as §1

ELK4 = biological target: T3, ELK4 (Homo sapiens, UniProt P28324-2 1-405); conditions: protein: recombinant; tags: N-terminal GST; dsDNA, one strand shown
T3 sequence: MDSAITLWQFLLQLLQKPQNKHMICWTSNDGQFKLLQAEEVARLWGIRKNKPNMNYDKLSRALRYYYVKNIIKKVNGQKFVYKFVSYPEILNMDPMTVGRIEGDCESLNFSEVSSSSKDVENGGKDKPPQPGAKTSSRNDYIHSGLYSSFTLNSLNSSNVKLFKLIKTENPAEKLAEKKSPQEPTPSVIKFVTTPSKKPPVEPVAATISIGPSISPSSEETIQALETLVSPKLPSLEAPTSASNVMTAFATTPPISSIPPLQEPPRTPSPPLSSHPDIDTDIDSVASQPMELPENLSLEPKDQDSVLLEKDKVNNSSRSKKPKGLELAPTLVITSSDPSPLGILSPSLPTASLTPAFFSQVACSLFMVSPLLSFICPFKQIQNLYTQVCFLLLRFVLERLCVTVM
Procedure, shortened: as §1

ETV2 = biological target: T4, ETV2 (Homo sapiens, UniProt O00321 1-342); conditions: protein: recombinant; tags: N-terminal GST; dsDNA, one strand shown
T4 sequence: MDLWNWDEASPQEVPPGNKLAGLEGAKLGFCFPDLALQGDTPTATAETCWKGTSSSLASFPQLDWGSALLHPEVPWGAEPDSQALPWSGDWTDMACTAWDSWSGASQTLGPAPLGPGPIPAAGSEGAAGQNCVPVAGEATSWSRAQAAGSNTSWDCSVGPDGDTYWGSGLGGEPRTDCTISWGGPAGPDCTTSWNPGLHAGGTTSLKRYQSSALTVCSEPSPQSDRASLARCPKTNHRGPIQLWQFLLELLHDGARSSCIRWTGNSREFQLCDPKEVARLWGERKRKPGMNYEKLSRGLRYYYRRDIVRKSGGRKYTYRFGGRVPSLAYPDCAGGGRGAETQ
Procedure, shortened: as §1

ELF3 = biological target: T5, ELF3 (Homo sapiens, UniProt P78545 1-371); conditions: protein: recombinant; tags: N-terminal GST; dsDNA, one strand shown
T5 sequence: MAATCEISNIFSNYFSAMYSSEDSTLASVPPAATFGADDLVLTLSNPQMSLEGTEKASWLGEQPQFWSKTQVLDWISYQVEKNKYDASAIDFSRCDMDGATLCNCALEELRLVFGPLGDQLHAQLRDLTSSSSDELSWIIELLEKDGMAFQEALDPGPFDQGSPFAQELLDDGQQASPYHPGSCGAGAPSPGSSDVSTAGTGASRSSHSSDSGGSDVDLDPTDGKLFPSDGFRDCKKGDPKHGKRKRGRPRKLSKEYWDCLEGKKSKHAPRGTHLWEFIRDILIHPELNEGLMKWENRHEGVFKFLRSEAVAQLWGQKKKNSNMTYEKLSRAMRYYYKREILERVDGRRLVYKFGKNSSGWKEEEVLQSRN
Procedure, shortened: as §1

ETV1 = ETV1 (Homo sapiens, UniProt P50549 1-477); conditions: protein: recombinant; tags: N-terminal GST; dsDNA, one strand shown
ETV1, sequence (P50549 whole entry): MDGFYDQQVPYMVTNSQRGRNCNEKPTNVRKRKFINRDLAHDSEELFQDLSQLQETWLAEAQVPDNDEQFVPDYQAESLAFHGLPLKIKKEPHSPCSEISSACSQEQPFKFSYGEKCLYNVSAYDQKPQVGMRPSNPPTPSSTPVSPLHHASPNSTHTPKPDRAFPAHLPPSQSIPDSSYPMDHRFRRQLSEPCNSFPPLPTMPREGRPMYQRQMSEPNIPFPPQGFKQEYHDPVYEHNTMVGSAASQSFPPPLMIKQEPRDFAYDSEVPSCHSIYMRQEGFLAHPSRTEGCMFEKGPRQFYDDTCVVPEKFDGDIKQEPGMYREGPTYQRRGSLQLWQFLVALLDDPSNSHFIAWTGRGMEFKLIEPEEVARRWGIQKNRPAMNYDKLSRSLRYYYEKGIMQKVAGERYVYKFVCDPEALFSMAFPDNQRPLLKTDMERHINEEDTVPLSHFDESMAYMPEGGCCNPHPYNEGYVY
Procedure, shortened: as §1

ERF = biological target: T6, ERF (Homo sapiens, UniProt P50548 1-548); conditions: protein: recombinant; tags: N-terminal GST; dsDNA, one strand shown
T6 sequence: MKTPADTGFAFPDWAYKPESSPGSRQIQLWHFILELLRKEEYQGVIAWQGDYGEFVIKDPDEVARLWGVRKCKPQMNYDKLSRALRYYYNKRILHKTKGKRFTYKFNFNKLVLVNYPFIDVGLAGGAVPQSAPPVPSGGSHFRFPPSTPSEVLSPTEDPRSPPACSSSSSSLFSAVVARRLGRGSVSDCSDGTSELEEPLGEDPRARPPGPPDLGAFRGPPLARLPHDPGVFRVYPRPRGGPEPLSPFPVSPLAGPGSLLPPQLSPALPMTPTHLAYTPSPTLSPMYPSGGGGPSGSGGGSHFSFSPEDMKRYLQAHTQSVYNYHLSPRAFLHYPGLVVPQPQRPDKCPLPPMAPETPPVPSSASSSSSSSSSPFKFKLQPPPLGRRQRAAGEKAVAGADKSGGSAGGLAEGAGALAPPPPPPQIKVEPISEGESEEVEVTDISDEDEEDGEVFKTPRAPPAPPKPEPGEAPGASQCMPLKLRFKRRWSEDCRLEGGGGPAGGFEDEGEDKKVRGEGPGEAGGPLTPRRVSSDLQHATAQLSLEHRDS
Procedure, shortened: as §1

ETV3L = biological target: T7, ETV3L (Homo sapiens, UniProt Q6ZN32 1-361); conditions: protein: recombinant; tags: N-terminal GST; dsDNA, one strand shown
T7 sequence: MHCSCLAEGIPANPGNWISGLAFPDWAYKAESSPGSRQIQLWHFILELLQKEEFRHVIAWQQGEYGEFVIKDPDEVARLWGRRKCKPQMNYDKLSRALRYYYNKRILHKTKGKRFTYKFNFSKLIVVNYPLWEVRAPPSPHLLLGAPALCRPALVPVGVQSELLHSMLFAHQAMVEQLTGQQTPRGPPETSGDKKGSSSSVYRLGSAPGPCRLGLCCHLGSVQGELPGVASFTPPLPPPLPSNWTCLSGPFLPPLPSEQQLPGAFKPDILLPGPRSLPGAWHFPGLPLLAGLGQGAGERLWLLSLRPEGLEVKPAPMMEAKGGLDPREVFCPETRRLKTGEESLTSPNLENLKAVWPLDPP
Procedure, shortened: as §1

ETS2 = biological target: T8, ETS2 (Homo sapiens, UniProt P15036 1-469); conditions: protein: recombinant; tags: N-terminal GST; dsDNA, one strand shown
T8 sequence: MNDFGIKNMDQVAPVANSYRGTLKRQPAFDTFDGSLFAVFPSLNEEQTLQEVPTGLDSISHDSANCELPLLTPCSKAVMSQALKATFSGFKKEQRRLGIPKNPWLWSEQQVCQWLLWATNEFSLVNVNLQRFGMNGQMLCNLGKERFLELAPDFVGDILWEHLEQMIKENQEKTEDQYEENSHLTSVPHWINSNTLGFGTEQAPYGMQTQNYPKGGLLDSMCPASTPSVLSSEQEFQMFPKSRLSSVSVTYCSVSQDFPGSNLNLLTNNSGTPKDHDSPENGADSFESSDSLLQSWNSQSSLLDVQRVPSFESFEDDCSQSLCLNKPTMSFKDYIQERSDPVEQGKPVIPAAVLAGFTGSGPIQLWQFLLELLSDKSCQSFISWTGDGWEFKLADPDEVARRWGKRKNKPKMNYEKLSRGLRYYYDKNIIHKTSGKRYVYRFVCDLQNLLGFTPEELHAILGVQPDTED
Procedure, shortened: as §1

SPDEF = biological target: T9, SPDEF (Homo sapiens, UniProt O95238 1-335); conditions: protein: recombinant; tags: N-terminal GST; dsDNA, one strand shown
T9 sequence: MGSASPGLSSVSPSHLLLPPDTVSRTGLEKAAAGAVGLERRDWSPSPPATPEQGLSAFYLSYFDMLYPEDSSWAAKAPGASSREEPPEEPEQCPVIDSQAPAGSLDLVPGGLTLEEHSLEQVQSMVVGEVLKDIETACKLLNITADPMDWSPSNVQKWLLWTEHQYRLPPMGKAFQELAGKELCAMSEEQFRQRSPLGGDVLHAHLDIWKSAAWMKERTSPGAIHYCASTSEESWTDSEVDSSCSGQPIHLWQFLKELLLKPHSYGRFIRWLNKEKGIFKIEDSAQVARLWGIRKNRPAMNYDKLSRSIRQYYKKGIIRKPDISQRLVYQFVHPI
Procedure, shortened: as §1

ETV7 = biological target: T10, ETV7 (Homo sapiens, UniProt Q9Y603 1-341); conditions: protein: recombinant; tags: N-terminal GST; dsDNA, one strand shown
T10 sequence: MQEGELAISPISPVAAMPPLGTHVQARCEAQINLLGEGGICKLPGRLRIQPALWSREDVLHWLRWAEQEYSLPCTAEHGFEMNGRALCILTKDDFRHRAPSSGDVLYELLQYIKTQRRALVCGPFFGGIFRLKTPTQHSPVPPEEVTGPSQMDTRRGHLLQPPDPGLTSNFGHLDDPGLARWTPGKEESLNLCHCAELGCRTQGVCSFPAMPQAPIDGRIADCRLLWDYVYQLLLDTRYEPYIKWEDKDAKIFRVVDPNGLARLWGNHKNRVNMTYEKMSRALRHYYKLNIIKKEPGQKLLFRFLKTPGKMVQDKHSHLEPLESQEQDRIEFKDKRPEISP
Procedure, shortened: as §1

ELF5 = biological target: T11, ELF5 (Homo sapiens, UniProt Q9UKW6-2 1-255); conditions: protein: recombinant; tags: N-terminal GST; dsDNA, one strand shown
T11 sequence: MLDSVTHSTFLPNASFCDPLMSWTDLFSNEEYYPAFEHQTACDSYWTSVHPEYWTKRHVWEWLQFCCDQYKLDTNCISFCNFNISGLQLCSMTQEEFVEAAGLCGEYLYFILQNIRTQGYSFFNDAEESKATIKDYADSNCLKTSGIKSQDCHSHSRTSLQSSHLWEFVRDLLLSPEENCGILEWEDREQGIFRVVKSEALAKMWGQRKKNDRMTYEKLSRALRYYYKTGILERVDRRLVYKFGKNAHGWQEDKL
Procedure, shortened: as §1

ETV3 = biological target: T12, ETV3 (Homo sapiens, UniProt P41162-2 1-143); conditions: protein: recombinant; tags: N-terminal GST; dsDNA, one strand shown
T12 sequence: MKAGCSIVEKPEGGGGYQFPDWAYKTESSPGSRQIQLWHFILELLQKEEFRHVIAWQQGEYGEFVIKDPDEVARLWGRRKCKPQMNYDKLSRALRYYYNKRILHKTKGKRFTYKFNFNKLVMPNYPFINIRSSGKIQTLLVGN
Procedure, shortened: as §1

ETV6 = ETV6 (Homo sapiens, UniProt P41212 1-452); conditions: protein: recombinant; tags: N-terminal GST; dsDNA, one strand shown
ETV6, sequence (P41212 whole entry): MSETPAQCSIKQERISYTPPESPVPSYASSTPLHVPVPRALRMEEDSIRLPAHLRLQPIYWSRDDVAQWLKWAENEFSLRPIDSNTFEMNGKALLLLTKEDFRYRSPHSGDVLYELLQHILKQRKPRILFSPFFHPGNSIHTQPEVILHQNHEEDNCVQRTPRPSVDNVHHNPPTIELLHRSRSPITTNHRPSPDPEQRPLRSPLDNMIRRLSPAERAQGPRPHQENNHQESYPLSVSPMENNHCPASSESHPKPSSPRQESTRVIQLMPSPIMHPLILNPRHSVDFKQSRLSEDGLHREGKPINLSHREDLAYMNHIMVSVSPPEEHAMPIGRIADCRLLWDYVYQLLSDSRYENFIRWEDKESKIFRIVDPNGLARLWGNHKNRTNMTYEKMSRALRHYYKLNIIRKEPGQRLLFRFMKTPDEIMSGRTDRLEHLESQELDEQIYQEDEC
Procedure, shortened: as §1

With ACTGCC the binding signal (FEV) was 1.39 fold enrichment (6-mer frequency, TF over GST control), the binding signal (ETV5) was 1.38 fold enrichment (6-mer frequency, TF over GST control) and the binding signal (HSF1) was 1.06 fold enrichment (6-mer frequency, TF over GST control). The binding signal (SPIC) was 1.61 fold enrichment (6-mer frequency, TF over GST control), the binding signal (ELF4) was 1.39 fold enrichment (6-mer frequency, TF over GST control) and the binding signal (ELK4) was 1.31 fold enrichment (6-mer frequency, TF over GST control). The binding signal (ETV2) was 1.16 fold enrichment (6-mer frequency, TF over GST control), the binding signal (ELF3) was 1.24 fold enrichment (6-mer frequency, TF over GST control) and the binding signal (ETV1) was 1.3 fold enrichment (6-mer frequency, TF over GST control). The binding signal (ERF) was 1.4 fold enrichment (6-mer frequency, TF over GST control), the binding signal (ETV3L) was 1.46 fold enrichment (6-mer frequency, TF over GST control) and the binding signal (ETS2) was 1.29 fold enrichment (6-mer frequency, TF over GST control). For the same sequence, the binding signal (SPDEF) was 1.46 fold enrichment (6-mer frequency, TF over GST control), the binding signal (ETV7) was 1.34 fold enrichment (6-mer frequency, TF over GST control) and the binding signal (ELF5) was 1.43 fold enrichment (6-mer frequency, TF over GST control). For the same sequence, the binding signal (ETV3) was 1.46 fold enrichment (6-mer frequency, TF over GST control) and the binding signal (ETV6) was 1.4 fold enrichment (6-mer frequency, TF over GST control).
